Six compounds from PubChem BioAssay (EPA / NIEHS) can be followed below.

The structures appear in SMILES notation. Results filed as inconclusive are left out. The source made the active and inactive calls. The calls were made as follows: active = hit-call score of the fitted dose curve at least 0.9, where 1 is the maximum; inconclusive = response in the unintended direction; inactive = score below 0.9.

For one test, the target named is Caspase-1 (Homo sapiens) (UniProt P29466). Description: NVS_ENZ_hCASP1: NovaScreen (NVS) Enzymatic Assay for human Caspase 1 (CASP1) (AID 2283132). The method, then: NVS_ENZ_hCASP1 is a biochemical, single-readout assay that uses extracted gene-proteins from E. coli in a cell-free assay. Measurements were taken 1 hour after chemical dosing in a 96-well plate.NVS_ENZ_hCASP1 is one of one assay component(s) measured or calculated from the NVS_ENZ_hCASP1 assay. It is designed to make measurements of enzyme activity, a form of enzyme reporter, as detected with fluorescence intensity signals by Fluorescence technology.Data from the assay component NVS_ENZ_hCASP1 was analyzed into 1 assay endpoint. This assay endpoint, NVS_ENZ_hCASP1, was analyzed in the positive analysis fitting direction relative to DMSO as the negative control and baseline of activity. […] Furthermore, this assay endpoint can be referred to as a primary readout, because this assay has produced multiple assay endpoints where this one serves a enzymatic activity function. […]
Sequence of Caspase-1 (Homo sapiens) (P29466 whole entry, looked up): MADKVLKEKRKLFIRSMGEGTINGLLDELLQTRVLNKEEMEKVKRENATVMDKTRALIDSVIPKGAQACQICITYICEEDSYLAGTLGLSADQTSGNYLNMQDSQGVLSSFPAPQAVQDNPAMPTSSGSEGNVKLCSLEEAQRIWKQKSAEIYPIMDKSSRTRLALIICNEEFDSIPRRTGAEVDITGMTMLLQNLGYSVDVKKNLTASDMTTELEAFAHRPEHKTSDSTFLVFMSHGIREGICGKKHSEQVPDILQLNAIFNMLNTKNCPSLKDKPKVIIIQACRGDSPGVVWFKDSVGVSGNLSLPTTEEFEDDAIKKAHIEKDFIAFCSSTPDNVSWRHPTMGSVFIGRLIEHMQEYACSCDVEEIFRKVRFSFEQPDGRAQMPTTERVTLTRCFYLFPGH
Binding assays used specific radioligands (tritiated, iodinated) with non-radioactive competitive displacement ligands in agonist or antagonist protocols (as indicated) and various reference compounds and inhibitors to titrate specific binding to receptors and transporters. Most enzyme assays (CYPs, kinases, phosphatases, proteases, HDACs) used recombinant protein and specific substrates (fluorescence mostly, some colorimetric and radioactive) and inhibitors, followed by a biochemical separation of substrate and product. […]

The target in test [1] is human Caspase 10 (CASP10), CASP10 (gene 843) (UniProt Q92851). Description: NVS_ENZ_hCASP10: NovaScreen (NVS) Enzymatic Assay for human Caspase 10 (CASP10) (AID 2283133). Summed up: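 Fluorescence-intensity enzyme read-out of E. coli-expressed CASP10 activity, 1 h after compound. Single-point duplicates at 25 uM preceded concentration-response testing (top 50 uM) of hits; inhibition expressed as signal loss versus DMSO.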
Sequence of human Caspase 10 (CASP10), CASP10 (gene 843) (Q92851 whole entry, looked up): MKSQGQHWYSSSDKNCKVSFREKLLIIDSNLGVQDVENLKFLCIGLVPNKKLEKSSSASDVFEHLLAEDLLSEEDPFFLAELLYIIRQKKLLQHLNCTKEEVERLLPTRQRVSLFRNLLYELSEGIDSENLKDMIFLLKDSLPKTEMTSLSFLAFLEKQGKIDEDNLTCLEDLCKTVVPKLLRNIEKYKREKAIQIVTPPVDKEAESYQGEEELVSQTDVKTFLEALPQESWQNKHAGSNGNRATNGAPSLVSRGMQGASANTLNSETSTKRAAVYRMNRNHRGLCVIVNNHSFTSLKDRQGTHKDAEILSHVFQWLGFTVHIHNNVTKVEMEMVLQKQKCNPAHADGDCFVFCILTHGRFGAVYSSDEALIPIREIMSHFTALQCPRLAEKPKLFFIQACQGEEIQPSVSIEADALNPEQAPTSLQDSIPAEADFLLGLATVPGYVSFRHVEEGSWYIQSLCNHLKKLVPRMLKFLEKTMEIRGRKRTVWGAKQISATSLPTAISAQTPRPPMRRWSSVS

In test [2] the target is human AKT serine/threonine Kinase 2 (AKT2), AKT2 (gene 208) (UniProt P31751). The experiment in a line: NVS_ENZ_hAKT2: NovaScreen (NVS) Enzymatic Assay for human AKT serine/threonine Kinase 2 (AKT2) (AID 2283141). Summed up:
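Cell-free fluorescence/electrophoretic mobility shift readout of recombinant human AKT2 activity, 1 h after chemical dosing. Duplicate primary screen at 25 uM, then singleton concentration-response up to 50 uM; loss of signal versus DMSO baseline.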

Another test has as its target CDK2 (gene 1017) (UniProt P24941). The experiment in a line: NVS_ENZ_hCDK2: NovaScreen (NVS) Enzymatic Assay for human Cyclin-Cependent Kinase 2 (CDK2) (AID 2283144). Summed up: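 Compounds screened in duplicate at 25 uM, then in singleton concentration-response to a maximum of 50 uM, against recombinant CDK2; kinase activity read 1 hr after dosing by fluorescence with mobility-shift separation of substrate and product.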

Test [3] addresses human Caspase 8 (CASP8), CASP8 (gene 841) (UniProt Q14790). Description: NVS_ENZ_hCASP8: NovaScreen (NVS) Enzymatic Assay for human Caspase 8 (CASP8) (AID 2283146). Summed up: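 The primary screen tested compounds in duplicate at a single 25 uM concentration, with actives followed up in concentration series. Activity of recombinant (E. coli) protease was measured by fluorescence 1 h post-dose, as signal loss against DMSO.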

For test [4], the target named is human Casein Kinase 1-delta (CK1D), CSNK1D (gene 1453) (UniProt P48730). Description: NVS_ENZ_hCK1D: NovaScreen (NVS) Enzymatic Assay for human Casein Kinase 1-delta (CK1D) (AID 2283148). Summed up: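 Recombinant human CK1-delta, cell-free; fluorescent substrate with electrophoretic mobility-shift separation of product, read 1 h after dosing. Single 25 uM duplicate screen, then concentration-response up to 50 uM; loss of signal vs DMSO.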
Sequence of human Casein Kinase 1-delta (CK1D), CSNK1D (gene 1453) (P48730 whole entry, looked up): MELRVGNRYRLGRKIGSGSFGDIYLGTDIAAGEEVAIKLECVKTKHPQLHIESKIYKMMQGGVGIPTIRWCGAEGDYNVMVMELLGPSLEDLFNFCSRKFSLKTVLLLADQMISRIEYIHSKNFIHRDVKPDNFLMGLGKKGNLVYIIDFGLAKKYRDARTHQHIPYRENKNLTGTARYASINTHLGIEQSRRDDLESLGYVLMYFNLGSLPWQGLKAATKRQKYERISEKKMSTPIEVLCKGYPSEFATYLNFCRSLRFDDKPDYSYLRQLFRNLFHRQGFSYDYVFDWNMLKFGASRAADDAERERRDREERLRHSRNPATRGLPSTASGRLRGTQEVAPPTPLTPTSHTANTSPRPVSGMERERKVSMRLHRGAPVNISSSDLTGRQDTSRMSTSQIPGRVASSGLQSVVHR

The target of test [5] is human Ephrin type-A Receptor 2 (EphA2), EPHA2 (gene 1969) (UniProt P29317). Description: NVS_ENZ_hEphA2: NovaScreen (NVS) Enzymatic Assay for human Ephrin type-A Receptor 2 (EphA2) (AID 2283155). Summed up:
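Enzyme activity of recombinant EphA2 read by fluorescence after mobility-shift separation, 1 h after dosing. Chemicals first tested at 25 uM (duplicate); those passing threshold run as concentration series, top 50 uM, single replicate, relative to DMSO.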

Test [6] deals with human Elastase, ELANE (gene 1991) (UniProt P08246). The experiment in a line: NVS_ENZ_hElastase: NovaScreen (NVS) Enzymatic Assay for human Elastase (AID 2283153). Summed up:
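Concentration-response to 50 uM max, run singly for chemicals passing a threshold (e.g., 30% inhibition) in a duplicate 25 uM single-point screen. Neutrophil-derived human elastase, absorbance read-out of enzyme activity at 1.5 h; DMSO baseline.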

Test [7] addresses human Ephrin type-B Receptor 2 (EphB2), EPHB2 (gene 2048) (UniProt P29323). Description: NVS_ENZ_hEphB2: NovaScreen (NVS) Enzymatic Assay for human Ephrin type-B Receptor 2 (EphB2) (AID 2283156). Here is the method:
NVS_ENZ_hEphB2 is a biochemical, single-readout assay that uses extracted gene-proteins in a cell-free assay. Measurements were taken 1 hour after chemical dosing in a 384-well plate.NVS_ENZ_hEphB2 is one of one assay component(s) measured or calculated from the NVS_ENZ_hEphB2 assay. It is designed to make measurements of enzyme activity, a form of enzyme reporter, as detected with fluorescence intensity signals by Fluorescence and electrophoretic mobility shift technology.Data from the assay component NVS_ENZ_hEphB2 was analyzed into 1 assay endpoint. This assay endpoint, NVS_ENZ_hEphB2, was analyzed in the positive analysis fitting direction relative to DMSO as the negative control and baseline of activity. Using a type of enzyme reporter, loss-of-signal activity can be used to understand changes in the enzymatic activity as they relate to the gene EPHB2. Furthermore, this assay endpoint can be referred to as a primary readout, because this assay has produced multiple assay endpoints where this one serves a enzymatic activity function. To generalize the intended target to other relatable targets, this assay endpoint is annotated to the kinase intended target family, where the subfamily is receptor tyrosine kinase. […]

The AC50 is the concentration at which the activity in the assay is half-maximal.

Sequence of human AKT serine/threonine Kinase 2 (AKT2), AKT2 (gene 208) (P31751 whole entry, looked up): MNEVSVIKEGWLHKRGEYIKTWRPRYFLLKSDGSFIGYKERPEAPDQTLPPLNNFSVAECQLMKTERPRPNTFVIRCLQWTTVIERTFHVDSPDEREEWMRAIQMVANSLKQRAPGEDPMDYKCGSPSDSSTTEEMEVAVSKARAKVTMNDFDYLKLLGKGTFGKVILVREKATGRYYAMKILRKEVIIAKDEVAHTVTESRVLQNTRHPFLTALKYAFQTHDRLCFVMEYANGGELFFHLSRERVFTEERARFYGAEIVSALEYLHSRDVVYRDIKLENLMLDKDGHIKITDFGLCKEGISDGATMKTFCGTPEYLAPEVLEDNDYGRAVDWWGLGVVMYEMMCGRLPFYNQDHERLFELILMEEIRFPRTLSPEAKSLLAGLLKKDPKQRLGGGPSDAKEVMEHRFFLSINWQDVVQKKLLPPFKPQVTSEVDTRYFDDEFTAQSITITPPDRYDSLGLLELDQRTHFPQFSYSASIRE
Sequence of human Elastase, ELANE (gene 1991) (P08246 whole entry, looked up): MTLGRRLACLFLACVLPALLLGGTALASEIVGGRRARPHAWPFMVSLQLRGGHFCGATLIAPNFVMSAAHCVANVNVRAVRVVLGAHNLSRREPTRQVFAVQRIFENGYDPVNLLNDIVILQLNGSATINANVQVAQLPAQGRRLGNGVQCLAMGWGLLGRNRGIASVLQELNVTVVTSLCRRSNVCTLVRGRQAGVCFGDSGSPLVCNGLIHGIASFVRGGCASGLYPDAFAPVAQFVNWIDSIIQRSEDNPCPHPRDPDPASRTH
Sequence of human Ephrin type-A Receptor 2 (EphA2), EPHA2 (gene 1969) (P29317 whole entry, looked up): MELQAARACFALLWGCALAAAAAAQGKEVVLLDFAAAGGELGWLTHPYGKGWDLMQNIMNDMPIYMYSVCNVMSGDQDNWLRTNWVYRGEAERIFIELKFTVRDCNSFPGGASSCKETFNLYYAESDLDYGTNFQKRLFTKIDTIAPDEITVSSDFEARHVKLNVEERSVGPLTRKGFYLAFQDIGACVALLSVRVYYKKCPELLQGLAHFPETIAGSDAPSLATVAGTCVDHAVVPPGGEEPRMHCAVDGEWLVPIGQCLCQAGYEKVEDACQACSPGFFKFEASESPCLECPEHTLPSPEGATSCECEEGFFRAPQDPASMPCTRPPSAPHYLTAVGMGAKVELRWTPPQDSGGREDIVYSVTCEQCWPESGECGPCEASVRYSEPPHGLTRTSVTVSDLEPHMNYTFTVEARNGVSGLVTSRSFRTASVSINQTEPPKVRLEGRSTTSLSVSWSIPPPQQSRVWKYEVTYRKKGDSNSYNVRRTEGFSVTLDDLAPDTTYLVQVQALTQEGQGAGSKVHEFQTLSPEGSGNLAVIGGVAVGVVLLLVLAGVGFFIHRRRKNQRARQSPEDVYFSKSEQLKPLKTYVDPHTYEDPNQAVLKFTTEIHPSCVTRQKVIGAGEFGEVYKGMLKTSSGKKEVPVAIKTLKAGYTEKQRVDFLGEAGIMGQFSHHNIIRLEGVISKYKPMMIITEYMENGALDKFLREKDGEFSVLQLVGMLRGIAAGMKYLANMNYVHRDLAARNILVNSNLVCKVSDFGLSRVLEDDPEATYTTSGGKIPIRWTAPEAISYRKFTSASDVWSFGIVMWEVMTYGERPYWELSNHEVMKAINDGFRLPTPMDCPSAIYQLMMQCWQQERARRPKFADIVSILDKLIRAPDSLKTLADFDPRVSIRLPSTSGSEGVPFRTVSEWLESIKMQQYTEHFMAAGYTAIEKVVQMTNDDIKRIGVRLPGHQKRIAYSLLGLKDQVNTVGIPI
Sequence of human Caspase 8 (CASP8), CASP8 (gene 841) (Q14790 whole entry, looked up): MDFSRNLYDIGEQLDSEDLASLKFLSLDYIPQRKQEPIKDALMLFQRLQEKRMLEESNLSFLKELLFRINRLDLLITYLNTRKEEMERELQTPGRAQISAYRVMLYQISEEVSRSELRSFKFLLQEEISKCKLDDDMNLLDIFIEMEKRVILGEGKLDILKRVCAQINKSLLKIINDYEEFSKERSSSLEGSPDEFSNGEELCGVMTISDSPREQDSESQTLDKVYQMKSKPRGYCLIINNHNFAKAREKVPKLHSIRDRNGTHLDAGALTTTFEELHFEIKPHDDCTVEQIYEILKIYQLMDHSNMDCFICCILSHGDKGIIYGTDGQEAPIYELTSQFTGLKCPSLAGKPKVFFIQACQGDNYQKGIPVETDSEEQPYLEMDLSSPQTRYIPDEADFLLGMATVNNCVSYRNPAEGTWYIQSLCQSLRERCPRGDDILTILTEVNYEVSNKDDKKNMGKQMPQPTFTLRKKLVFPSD
Sequence of human Ephrin type-B Receptor 2 (EphB2), EPHB2 (gene 2048) (P29323 whole entry, looked up): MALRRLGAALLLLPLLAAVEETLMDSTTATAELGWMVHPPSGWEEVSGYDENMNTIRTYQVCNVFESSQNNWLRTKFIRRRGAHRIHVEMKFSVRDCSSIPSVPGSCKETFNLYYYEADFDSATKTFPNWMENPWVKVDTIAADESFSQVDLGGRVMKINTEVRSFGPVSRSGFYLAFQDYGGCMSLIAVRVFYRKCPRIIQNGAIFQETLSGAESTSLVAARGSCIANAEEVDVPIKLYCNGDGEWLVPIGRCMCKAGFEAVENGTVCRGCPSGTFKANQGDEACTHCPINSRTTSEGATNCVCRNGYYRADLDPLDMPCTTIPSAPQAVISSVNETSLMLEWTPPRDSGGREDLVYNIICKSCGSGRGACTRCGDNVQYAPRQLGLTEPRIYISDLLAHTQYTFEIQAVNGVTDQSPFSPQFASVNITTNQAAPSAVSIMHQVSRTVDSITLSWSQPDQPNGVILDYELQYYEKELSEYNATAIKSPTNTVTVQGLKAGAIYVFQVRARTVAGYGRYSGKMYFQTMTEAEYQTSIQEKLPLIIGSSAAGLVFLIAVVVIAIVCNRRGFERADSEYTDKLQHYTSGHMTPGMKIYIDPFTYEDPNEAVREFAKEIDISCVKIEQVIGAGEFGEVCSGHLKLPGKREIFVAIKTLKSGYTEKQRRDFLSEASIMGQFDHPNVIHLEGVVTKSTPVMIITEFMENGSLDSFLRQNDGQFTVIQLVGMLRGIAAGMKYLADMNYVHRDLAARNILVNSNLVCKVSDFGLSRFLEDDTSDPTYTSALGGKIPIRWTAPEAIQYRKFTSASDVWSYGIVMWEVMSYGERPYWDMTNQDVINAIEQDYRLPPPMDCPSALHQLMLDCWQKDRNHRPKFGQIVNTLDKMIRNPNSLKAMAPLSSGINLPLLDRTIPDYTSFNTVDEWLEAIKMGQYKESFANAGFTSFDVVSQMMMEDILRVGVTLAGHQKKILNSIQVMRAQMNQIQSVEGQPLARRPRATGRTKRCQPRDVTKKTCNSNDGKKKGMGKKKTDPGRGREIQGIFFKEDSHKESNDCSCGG

As to `CC(C)O.CC(C)O.OCCN(CCO)CCO.OCCN(CCO)CCO.[Ti]`, the AC50 in the test with Caspase-1 (Homo sapiens) is 1.37 µM (active); in test [1], 8.59 µM (active); in [2] it was 3.46 µM (active); in the test with CDK2 (gene 1017), 0.003 µM (active); in test [3] it was 1.13 µM (active); in test [4], 10.8 µM (active).
Turning to `COc1ccccc1N`, in test [2], the outcome was inactive.
Consider `N#Cc1cccnc1`, for which the result (in the test with CDK2 (gene 1017); in [5]) was inactive.
For the compound `CCCCCCCCCCCCc1cccc(S(=O)(=O)O)c1`, the AC50 in [4] is 28.6 µM (active); in test [6], 26.7 µM (active). For the same compound, the call in [7] was inactive.
`O=C(O)C1(c2ccc3c(c2)OC[C@H](Cc2ccc(-c4ccccc4)cc2)[C@H]3O)CCCC1`: the AC50 in [6] is 17.7 µM (active).
On to `CCCCCCCCCCCCOS(=O)(=O)O`, for which the AC50 in test [5] is 40.8 µM (active).
